DRD3 agonist – qHTS of D3 Dopamine Receptor Agonist: qHTS; 410,000 compounds, 0.58% hits; D3R DiscoveRx beta-arrestin cells, luminescence, 90 min; max activation, %; in the data active = max activation above about 30%; also: 0% is about no effect
Target sequence (P35462 whole entry, looked up): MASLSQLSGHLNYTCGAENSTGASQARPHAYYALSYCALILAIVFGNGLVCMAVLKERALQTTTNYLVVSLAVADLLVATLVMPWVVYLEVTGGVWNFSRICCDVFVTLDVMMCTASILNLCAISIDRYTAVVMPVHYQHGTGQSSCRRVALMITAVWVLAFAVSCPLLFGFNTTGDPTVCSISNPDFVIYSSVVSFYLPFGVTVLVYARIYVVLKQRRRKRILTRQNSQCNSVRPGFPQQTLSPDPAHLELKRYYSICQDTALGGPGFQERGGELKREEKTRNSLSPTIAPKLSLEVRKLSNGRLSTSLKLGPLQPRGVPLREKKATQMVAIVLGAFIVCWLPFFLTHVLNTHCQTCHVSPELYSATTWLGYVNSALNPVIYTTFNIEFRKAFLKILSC
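Cells at 1500/well, incubated overnight, then treated with pinned compounds (dopamine as control) for 90 min at 37 degrees C. DiscoveRx reagent added for 30 - 60 minutes at room temperature; luminescence read.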
KB-3-1 tox – qHTS assay for MDR1-selective chemotherapeutics: Primary screen using the parental adenocarcinoma cell KB-3-1. KB-3-1 viability, CellTiter-Glo ATP luminescence, 72 h. Potency, µM (titrated, usually from 46.1 µM), hits mostly cytotoxic. 400,000 compounds, 1.4% hits. AID 1347075, 2019; also: potency is read from the fitted curve at half-maximal effect; % is scaled to controls: 0 for no effect and ±100 for the full control effect; nearly all actives have a fitted effect of over 60% in size
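72 h, 37 °C compound treatment of KB-3-1 parental cells; CellTiter-Glo added, 10 min, luminescence read. Data corrected against DMSO-only plates and normalized before curve fitting.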
KB-V1 MDR tox – qHTS assay for MDR1-selective chemotherapeutics: Primary screen using the drug-selected MDR subline cells KB-V1 | Potency, µM (titrated, usually from 46.1 µM), most hits filed as cytotoxic | 400,000 compounds, 3.4% hits | KB-V1 MDR cells viability, CellTiter-Glo, 72 h; also: potency is read from the fitted curve at half-maximal effect; % is scaled to controls: 0 for no effect and ±100 for the full control effect; nearly all actives have a fitted effect of over 60% in size
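In this primary screen, KB-V1 cells overexpressing P-gp are incubated with library compounds (lowest to highest concentration) for 72 h at 37 degrees C before a luminescent ATP viability read.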
D3 antag – qHTS of D3 Dopamine Receptor Antagonist: qHTS; D3R cells, DiscoveRx beta-arrestin luminescence, antagonist mode; stronger effect = lower value; max response, negative = inhibition, %; 360,000 compounds, 2.5% hits; D(3) dopamine receptor (Homo sapiens), P35462; AID 652054, 2013; in the data active = max response below about -50%; inconclusive = no clear call, values can overlap the other calls; also: % is scaled to controls: 0 for no effect and ±100 for the full control effect
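Cells expressing the human receptor were seeded at 1500 cells/well, incubated overnight at 37 degrees C in 5% CO2, then exposed to library compounds with dopamine controls for 90 minutes at 37 degrees C before luminescent detection.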
MCF10A rereplic – A quantitative high throughput screen for small molecules that induce DNA re-replication in MCF 10a normal breast cells. Potency, µM (top dose mostly 46.1 µM), for the others: top-dose activity, positive = re-replication, usual class: activators. 350,000 compounds, 2.9% hits. MCF 10A DNA re-replication, Hoechst nuclear intensity, 48 h; also: potency is read from the fitted curve at half-maximal effect; % of control where 0% means no effect; nearly all actives have a fitted effect of over 50% in size
SW480 rereplic – A quantitative high throughput screen for small molecules that induce DNA re-replication in SW480 colon adenocarcinoma cells. SW480 DNA re-replication, Hoechst DNA content imaging, 48 h. Potency, µM (series often up to 46.1 µM), without a hit: at the top dose re-replication activation, usual class: activators. 340,000 compounds, 1.8% hits; also: potency is read from the fitted curve at half-maximal effect; % of control where 0% means no effect; nearly all actives have a fitted effect of over 55% in size
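Image-based DNA-content assay: after two days of treatment, nuclei were labelled with the DNA dye Hoechst and imaged, and hits were compounds raising the count of nuclei showing high fluorescence intensity.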
Active calls of the source: *; i = inactive; ? = inconclusive; · = no result given. This is a sample that favours compounds with a hit; in the whole collection about 8.9% have one here. Unless noted, calls follow the shape of the dose curve; as a rule, active = well fitted curve in the direction sought with a large enough effect; inconclusive = small, poorly fitted or top-dose-only effect, or another doubt; inactive = no such curve, though single readings can be large; an effect the other way counts as inactive or inconclusive.

SMILES	DRD3 agonist	KB-3-1 tox	KB-V1 MDR tox	D3 antag	MCF10A rereplic	SW480 rereplic
COc1ccc(/C=C/C(=O)NC(=S)NCCc2ccc(OC)c(OC)c2)cc1	27	i	?	36	?	10µM*
Cc1ccc(-c2nn(-c3cccc(F)c3)cc2CN2CCN(c3ccccn3)CC2)o1	-3	i	i	-70*	?	?
Cc1ccc(NC(=O)CN2C(=O)COc3ccc(C)cc32)nc1	7	i	15µM*	18	-3%	-2%
O=C(NCC1CCCO1)C(=O)NCC(c1ccco1)N1CCN(c2ccccc2)CC1 (stereo not drawn)	5	i	21µM*	7	0%	?
O=[N+]([O-])c1ccc(-[n+]2ccc3ccccc3c2)c([N+](=O)[O-])c1	-46	4.6µM*	5.2µM*	-106*	?	?
CNC(=O)/C(C#N)=C/c1c(N2CCN(c3cccc(Cl)c3)CC2)nc2c(C)cccn2c1=O	-39	i	i	-57*	2.9µM*	0%
Cc1cc(NC(=O)c2cccs2)n(-c2nc3ccccc3[nH]2)n1	-2	?	?	14	?	4.6µM*
COc1cc(-c2c(-c3ccc4c(c3)OCO4)noc2-c2ccsc2)cc(OC)c1OC	·	i	i	·	·	·
COCCCNC(=O)CCCn1c(SCC(=O)c2ccc(F)cc2)nc2c(sc3ccccc32)c1=O	5	i	i	·	·	·
COc1ccc(CCNC(=O)C2CCCN(c3nc(C)cc(C)n3)C2)cc1 (stereo not drawn)	4	i	i	0	5%	-13%
CCOC(=O)CN1N=C(/C=C/c2ccc(C)cc2)CCC1=O	3	5.2µM*	5.8µM*	-13	13%	14%
CCN(CC)CCNc1ncnc2c1sc1nc(N3CCOCC3)c3c(c12)CC(C)(C)SC3	2	i	i	-22	-2%	-16%
O=C(C1CCCN(Cc2ccccc2C(F)(F)F)C1)N1CCCCC1 (stereo not drawn)	1	i	i	-88*	-4%	-3%
COc1cc(C#CC#CCN2CCCCC2)ccc1O	-21	i	10µM*	-116*	?	?
Cc1ccc(C)c(NS(=O)(=O)c2ccc(OCC(=O)N3CCCC3)cc2)c1	1	i	21µM*	12	23%	-6%
CCOc1ccc2nc(NC(=O)Cn3[nH]c(=O)c4ccccc4c3=O)sc2c1	-6	?	i	1	21µM*	123%
COc1ccc2nc(SCC(=O)N3CC(=O)Nc4ccccc43)c(C#N)cc2c1	-21	2.6µM*	?	-2	2.8µM*	5µM*
Cn1cnnc1SC1c2cccc3cccc(c23)C1NS(=O)(=O)c1ccccc1 (stereo not drawn)	2	i	i	-13	-1%	0%
COc1ccc(C(=O)C2CCN(C(=O)c3ccc(F)cc3)CC2)cc1	2	i	?	11	1%	-1%
COc1ccc2[nH]c(C)c(C(=O)CN3CCN(C/C=C/c4ccccc4)CC3)c2c1	2	i	i	-57*	?	?
O=S(=O)(Nc1ccccc1N1CCOCC1)c1ccc(Cl)cc1	-7	i	?	34	-4%	?
Cc1[nH]c2ccccc2c1C(=O)CN1CCN(C/C=C/c2ccccc2)CC1	-3	?	?	-3	?	4%
Cc1ccc(CNC(=O)c2ccc3c(c2)N(Cc2ccccc2F)C(=O)c2ccccc2S3(=O)=O)cc1	-8	i	i	·	·	·
COc1ccc(S(=O)(=O)NNC(=O)c2cccs2)cc1	4	i	i	9	-2%	-13%
N#CC1=C(SCC(=O)c2ccc(Br)cc2)NC2=C(C(=O)CCC2)C1c1ccco1 (stereo not drawn)	1	10µM*	21µM*	-59*	7.9µM*	13µM*
COc1c(Br)cc(Br)cc1C(=O)O	37*	i	i	-13	1%	-1%
